Screening data deposited in PubChem by several laboratories.
The list is not random: actives were taken first. Their share in the collection is about 2.7%.
MPTP inh – blocks calcium-induced mitochondrial swelling | isolated mouse mitochondria, Ca2+ swelling absorbance, 30 min | inhibition, % at 10 µM | 1.4% of 360,000 active | AID 602449;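 active = inhibition of 50% or more, scaled per plate between neutral and stimulator controls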;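 note: 0% = DMSO wells given calcium and 100% = 1 mM EGTA wells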
ATG4B inh – blocks human ATG4B protease cleavage of LC3 substrate. Q9Y4P1. ATG4B cleavage of LC3-PLA2, NBD-HPC fluorescence, 1 h. inhibition, % at 8.33 µM. 0.51% of 340,000 active. AID 504462; in the data active = inhibition above about 40%
Target sequence (Q9Y4P1 whole entry, looked up): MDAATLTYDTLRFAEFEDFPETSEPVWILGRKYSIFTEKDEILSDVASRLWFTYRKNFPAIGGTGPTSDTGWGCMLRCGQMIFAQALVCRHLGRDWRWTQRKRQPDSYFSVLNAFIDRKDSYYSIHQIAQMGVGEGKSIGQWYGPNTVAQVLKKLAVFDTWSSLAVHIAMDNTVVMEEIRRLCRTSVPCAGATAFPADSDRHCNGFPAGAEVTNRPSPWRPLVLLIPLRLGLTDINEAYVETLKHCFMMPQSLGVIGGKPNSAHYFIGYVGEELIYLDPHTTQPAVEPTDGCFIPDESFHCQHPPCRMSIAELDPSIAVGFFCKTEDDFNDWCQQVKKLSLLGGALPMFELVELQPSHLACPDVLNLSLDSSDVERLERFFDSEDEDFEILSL
SKN-1 block – C. elegans SKN-1 inhibition | 0.49% of 360,000 active | C. elegans VP596 Pgst-4::GFP/RFP ratio, acrylamide-induced, 24 h | AID 624304 | inhibition, % at 21.8 µM;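 active = interference check ratio from 0.5 to 1.5 plus GFP to RFP signal ratio inhibition reaching or exceeding a fixed threshold, cut at about 30% in these data, passing the limit was not always enough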
F508del corr – CFTR F508del correction in bronchial cells; CFBE cells, YFP halide quenching; stimulated with forskolin plus potentiator P3; % fluorescence drop versus neutral controls; activity (quench increase), % at 7.58 µM; 0.36% of 350,000 active; AID 720511;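 active = mean added fluorescence quench of at least 8% versus neutral control, with both replicates also reaching 8%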;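 note: cells transiently co-express mutant CFTR-F508del with the halide-sensitive YFP; corrector assay measuring rescue of mutant channel to the surface after 24 h compound exposure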
CendR NRP1 mod – NRP-1/CendR interaction modulation; O14786; inhibition, % at 25 µM; AID 602438; FAM-RPARPAR peptide binding to NRP-1, fluorescence polarization; 0.85% of 360,000 active;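 active = inhibition or corrected inhibition above about 18%, plus a signal ratio from 0.5 to 1.5, limit read from the data, passing the limit was not always enough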
MPTP counter – mitochondrial membrane potential, counter-screen. shares compounds with MPTP inh. isolated mitochondria, Rhodamine 123 fluorescence. inhibition, % at 10 µM. 78% of 5,000 active. AID 624504; in the data active = inhibition above about 22%;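 note: 0% = DMSO vehicle and 100% = positive control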
MPTP swell DR – MPTP inhibition, dose response swelling confirmation | AID 651561 | shares compounds with MPTP inh | isolated mitochondria swelling, absorbance | IC50, µM | 58% of 780 active; in the data active = IC50 below about 20 µM
MPTP counter DR – counter-screen for mitochondrial permeability transition pore inhibitors, dose response | shares compounds with MPTP inh | isolated mitochondria counterscreen, fluorescence read-out | IC50, µM | 49% of 780 active | AID 651564; in the data active = IC50 below about 80 µM
An asterisk follows results filed as active; i = inactive; / = no result shown.

SMILES | MPTP inh | ATG4B inh | SKN-1 block | F508del corr | CendR NRP1 mod | MPTP counter | others
Cc1ccc(N2C(=O)/C(=C/c3cccnc3)SC2=S)cc1 | -1 | 0 | -10 | 1 | 7 | /
O=C(CSc1nnc2c(n1)[nH]c1ccccc12)Nc1cccc(S(=O)(=O)N2CCOCC2)c1 | 52* | -12 | 1 | 1 | 11 | 35*
C[C@@H]1CN([C@H](C)CO)C(=O)c2cc(NC(=O)Cc3ccccc3)ccc2O[C@@H](C)CCCCO[C@@H]1CN(C)CC1CCCCC1 | / | / | / | 1 | / | /
Cc1ccc(NC(=S)NC(C)CCc2ccccc2)cc1C (stereo not given) | 86* | 3 | 3 | / | 9 | 97*
C[C@@H]1CCCCO[C@H](CN(C)C(=O)Nc2ccc3c(c2)OCO3)[C@@H](C)CN([C@@H](C)CO)C(=O)c2cc(NS(=O)(=O)c3ccc(F)cc3)ccc2O1 | / | / | / | -5 | / | /
O=C(NCc1ccc(F)cc1)C1CCCN(S(=O)(=O)c2ccc(Br)s2)C1 (stereo not given) | 2 | -8 | -3 | 0 | -1 | /
Oc1ccc(Cl)cc1-c1cc(-c2cccc(Br)c2)n[nH]1 | 89* | 1 | -10 | / | -16 | 68*
CN(C)C(CNc1ccc(C(F)(F)F)cc1[N+](=O)[O-])c1ccccc1 (stereo not given) | 62* | -3 | 6 | 0 | -16 | 1 | MPTP swell DR=>100;MPTP counter DR=>80
Cc1cccc(C(=O)NC(=S)NNC(=O)COc2c(C)cccc2C)c1 | 87* | 7 | -1 | / | 6 | -7 | MPTP swell DR=6.7*;MPTP counter DR=39*
Cc1ccc2nc(SCC(=O)Nc3ccc(F)c([N+](=O)[O-])c3)[nH]c2c1 | 88* | 6 | 1 | / | -10 | 76*
CC(C)C(=O)Nc1ccc(Sc2ccc(F)cc2)cc1 | 52* | -6 | 19 | / | 3 | 37*
O=C(Nc1ccc(Cl)cc1)Nc1nnc(SCc2ccccc2)s1 | 86* | 1 | -1 | 1 | -6 | 89*
Cc1ccccc1NC(=S)Nc1ccc(Br)cc1 | 80* | 6 | 3 | / | 16 | 83*
O=C(NCc1cc(F)cc(F)c1)[C@H]1[C@H](CO)[C@H]2Cn3c(cccc3=O)[C@@H]1N2C(=O)Cc1ccccn1 | / | / | / | -2 | / | /
OCCCn1c(CCNc2nc(-c3ccc(Cl)cc3)cs2)nc2cc(C(F)(F)F)ccc21 | 2 | -5 | 12 | 1 | -12 | /
O=C(NNC(=O)c1ccncc1)Nc1ccc(Br)cc1 | 87* | -3 | 15 | 4 | 5 | 102*
O=C(C[C@H]1CC[C@H]2[C@@H](COC[C@@H](O)CN2Cc2ccc(Oc3ccccc3)cc2)O1)N1CCc2ccccc2C1 | / | / | / | 0 | / | /
COc1ccccc1NC(=O)Cn1c(C)cc(=O)c2cccc(OC)c21 | 70* | -24 | 15 | -3 | -8 | 55*
CCN1CCN(CC(=O)n2c3c(c4ccccc42)CC(C)CC3)CC1 (stereo not given) | 78* | 9 | 19 | / | 7 | -13 | MPTP swell DR=8.7*;MPTP counter DR=>80
CC(C)NC(=O)N(C)C[C@H]1Oc2cc(-c3ccccc3)ccc2S(=O)(=O)N([C@H](C)CO)C[C@@H]1C | / | / | / | 1 | / | /
CCCC(=O)NC(c1ccc(Cl)cc1Cl)c1ccc2cccnc2c1O (stereo not given) | 4 | -6 | -9 | 2 | 6 | /
Cc1ccc(C(NC(=O)C2CCCCC2)c2c(O)ccc3ccccc23)cc1 (stereo not given) | 99* | -10 | 2 | / | 6 | 80*
CCN(CCC(=O)Nc1ccc(Br)c(C)c1)Cc1ccccc1 | 80* | 9 | 11 | / | -6 | 5 | MPTP swell DR=i;MPTP counter DR=28*
CCCC#Cc1ccc([C@@H]2[C@H](C#N)N(C(=O)C3CCC3)[C@H]2CO)cc1 | / | / | / | 2 | / | /
C/C=C/c1ccc2c(c1)O[C@H](CN(C)Cc1ccccn1)[C@@H](C)CN([C@H](C)CO)S2(=O)=O | / | / | / | -1 | / | /
SMILES | MPTP inh | ATG4B inh | SKN-1 block | F508del corr | CendR NRP1 mod | MPTP counter | others
CC1(C)CC(=O)C(=Cc2cn(CCC#N)nc2-c2ccc(F)cc2)C(=O)C1 | 63* | 1 | 5 | -2 | 5 | 41*
C[C@@H]1CCCCO[C@H](CN(C)S(=O)(=O)c2cccs2)[C@H](C)CN([C@H](C)CO)C(=O)c2cc(N(C)C)ccc2O1 | / | / | / | -1 | / | /
CC(C)NC(=O)Nc1ccc2c(c1)C(=O)N(C)[C@@H]1CC[C@@H](CC(=O)NC3CCCCC3)O[C@@H]1CO2 | / | / | / | -2 | / | /
O=C(Nc1ccc(Cl)c(Cl)c1)Nc1cc(C(=O)N2CCOCC2)ccc1N1CCCCC1 | 95* | 1 | 10 | / | 0 | -2 | MPTP swell DR=18*;MPTP counter DR=<2.5*
O=C(CN1CCN(Cc2ccccc2)CC1)NCCNc1ccc([N+](=O)[O-])cn1 | 1 | -3 | 10 | 1 | 9 | /
CC(C)(C)NCCC(O)c1cc(C(F)(F)F)nc2c(C(F)(F)F)cccc12 (stereo not given) | 8 | -3 | 23 | 1 | -9 | /
CCN(CC)S(=O)(=O)c1ccc(C)c(NC(=S)Nc2cccc(S(=O)(=O)N3CCCCCC3)c2)c1 | 76* | -5 | 12 | 2 | -5 | 78*
CCc1cccc(NC(=O)Cn2cc(C=O)c3ccccc32)c1 | 73* | -1 | -3 | 0 | 2 | 50*
Cc1cc(C(=O)CSc2nnc(-c3ccccc3F)o2)c(C)n1Cc1cccs1 | 54* | 4 | -15 | / | -18 | 29*
O=[N+]([O-])c1cccc(N/N=C/c2cc([N+](=O)[O-])ccc2O)c1 | 64* | 10 | -3 | -1 | 17 | 61*
Cc1[nH]n(-c2ccc(Cl)cc2)c(=O)c1/C=N/c1nnc(-c2ccccc2)s1 | 104* | 9 | 6 | / | -90 | 43*
CC(=O)N1[C@@H]2c3ccc(C4=CCCCC4)c(=O)n3C[C@H]1[C@H](CO)[C@H]2C(=O)NC1CCCC1 | / | / | / | -3 | / | /
C[C@@H]1CCCCO[C@@H](CN(C)Cc2ccncc2)[C@H](C)CN([C@@H](C)CO)C(=O)c2cc(NS(=O)(=O)c3cccs3)ccc2O1 | / | / | / | 0 | / | /
CC(=O)c1ccc(NC(=O)Nc2ccncc2)cc1 | 2 | -8 | -1 | -2 | 16 | /
COc1cccc(CNCCc2c[nH]c3ccccc23)c1OCc1ccc(F)cc1 | 32 | 1 | -11 | / | -4 | /
COCCCNC1=C(Cl)C(=O)c2ccccc2C1=O | 2 | -6 | 14 | -4 | 4 | /
COc1ccccc1N1CCN(C(=O)c2ccoc2C)CC1 | 78* | -2 | -20 | / | 7 | -2 | MPTP swell DR=>100;MPTP counter DR=>80
c1ccc2c(CCNc3ncnc4nc[nH]c34)cccc2c1 | 64* | -11 | 1 | / | -10 | 33*
N=c1c2c(-c3ccccc3)c(-c3ccccc3)n(Cc3ccco3)c2ncn1CCO | 81* | -3 | 8 | / | -10 | -3
Cc1ccccc1NC(=S)NC(NC(=O)c1ccccc1C)C(Cl)(Cl)Cl (stereo not given) | 78* | -1 | 17 | / | 5 | 88*
